The record followed here is the supplement of paper PMC10849652.

The full data set covers some 7,900 targets. This sample favours those with a hit. About 0.6% of all pairs of compound and target were hits.

Sequence of UniProt P28070 (P28070 whole entry, looked up): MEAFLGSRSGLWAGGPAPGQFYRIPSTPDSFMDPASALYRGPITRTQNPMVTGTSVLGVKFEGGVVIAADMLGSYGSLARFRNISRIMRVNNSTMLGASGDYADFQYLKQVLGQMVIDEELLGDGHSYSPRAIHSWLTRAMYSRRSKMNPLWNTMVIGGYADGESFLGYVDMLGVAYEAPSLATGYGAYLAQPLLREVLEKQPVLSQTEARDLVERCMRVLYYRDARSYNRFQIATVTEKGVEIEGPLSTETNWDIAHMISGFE
Sequence of UniProt Q8TAP8 (Q8TAP8 whole entry, looked up): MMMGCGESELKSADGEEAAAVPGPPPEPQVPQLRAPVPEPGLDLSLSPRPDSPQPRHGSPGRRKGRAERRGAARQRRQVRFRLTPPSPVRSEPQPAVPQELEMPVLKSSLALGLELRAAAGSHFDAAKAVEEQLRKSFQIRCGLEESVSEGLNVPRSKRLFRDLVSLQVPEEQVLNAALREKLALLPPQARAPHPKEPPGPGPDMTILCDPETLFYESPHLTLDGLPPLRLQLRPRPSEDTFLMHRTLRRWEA
Sequence of UniProt Q92968 (Q92968 whole entry, looked up): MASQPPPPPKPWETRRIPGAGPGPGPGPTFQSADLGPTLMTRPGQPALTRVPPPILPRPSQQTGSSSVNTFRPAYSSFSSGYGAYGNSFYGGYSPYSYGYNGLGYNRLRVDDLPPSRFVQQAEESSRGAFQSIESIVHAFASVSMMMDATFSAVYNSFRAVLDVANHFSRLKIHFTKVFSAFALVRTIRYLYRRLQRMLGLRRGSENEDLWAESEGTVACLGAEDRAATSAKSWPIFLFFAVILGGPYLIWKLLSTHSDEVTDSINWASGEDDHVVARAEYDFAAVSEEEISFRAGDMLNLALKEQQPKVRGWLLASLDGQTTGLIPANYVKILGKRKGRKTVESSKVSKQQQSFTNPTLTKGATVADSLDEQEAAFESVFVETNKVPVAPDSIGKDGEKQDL
Sequence of UniProt P35998 (P35998 whole entry, looked up): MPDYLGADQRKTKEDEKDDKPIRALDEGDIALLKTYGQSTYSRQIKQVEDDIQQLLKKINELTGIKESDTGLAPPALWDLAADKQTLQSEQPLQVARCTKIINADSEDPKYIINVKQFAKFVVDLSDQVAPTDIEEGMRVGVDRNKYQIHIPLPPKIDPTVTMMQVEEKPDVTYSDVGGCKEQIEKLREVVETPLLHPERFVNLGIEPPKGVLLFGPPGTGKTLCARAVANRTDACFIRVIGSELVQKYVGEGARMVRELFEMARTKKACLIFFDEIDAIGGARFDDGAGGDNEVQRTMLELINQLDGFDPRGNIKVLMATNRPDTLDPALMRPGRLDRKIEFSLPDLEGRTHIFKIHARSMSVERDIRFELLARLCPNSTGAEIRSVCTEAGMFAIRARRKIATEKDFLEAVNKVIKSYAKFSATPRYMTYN
Sequence of UniProt Q9H814 (Q9H814 whole entry, looked up): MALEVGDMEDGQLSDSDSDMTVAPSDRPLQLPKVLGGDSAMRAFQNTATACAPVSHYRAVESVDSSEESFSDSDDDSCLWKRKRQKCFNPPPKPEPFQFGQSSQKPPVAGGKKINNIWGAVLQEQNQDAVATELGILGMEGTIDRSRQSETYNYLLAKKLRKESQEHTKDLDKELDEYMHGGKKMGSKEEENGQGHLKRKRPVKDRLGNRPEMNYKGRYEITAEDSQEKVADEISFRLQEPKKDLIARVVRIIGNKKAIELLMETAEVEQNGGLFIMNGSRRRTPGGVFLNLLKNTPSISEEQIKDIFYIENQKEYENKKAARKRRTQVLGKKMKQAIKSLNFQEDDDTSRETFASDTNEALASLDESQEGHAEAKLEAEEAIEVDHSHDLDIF
Sequence of UniProt O75340 (O75340 whole entry, looked up): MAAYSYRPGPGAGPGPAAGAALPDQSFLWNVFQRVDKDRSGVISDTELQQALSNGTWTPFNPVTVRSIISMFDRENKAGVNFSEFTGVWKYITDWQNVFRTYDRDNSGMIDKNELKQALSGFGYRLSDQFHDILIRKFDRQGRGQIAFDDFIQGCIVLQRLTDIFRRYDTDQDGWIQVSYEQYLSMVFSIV
Sequence of UniProt Q05209 (Q05209 whole entry, looked up): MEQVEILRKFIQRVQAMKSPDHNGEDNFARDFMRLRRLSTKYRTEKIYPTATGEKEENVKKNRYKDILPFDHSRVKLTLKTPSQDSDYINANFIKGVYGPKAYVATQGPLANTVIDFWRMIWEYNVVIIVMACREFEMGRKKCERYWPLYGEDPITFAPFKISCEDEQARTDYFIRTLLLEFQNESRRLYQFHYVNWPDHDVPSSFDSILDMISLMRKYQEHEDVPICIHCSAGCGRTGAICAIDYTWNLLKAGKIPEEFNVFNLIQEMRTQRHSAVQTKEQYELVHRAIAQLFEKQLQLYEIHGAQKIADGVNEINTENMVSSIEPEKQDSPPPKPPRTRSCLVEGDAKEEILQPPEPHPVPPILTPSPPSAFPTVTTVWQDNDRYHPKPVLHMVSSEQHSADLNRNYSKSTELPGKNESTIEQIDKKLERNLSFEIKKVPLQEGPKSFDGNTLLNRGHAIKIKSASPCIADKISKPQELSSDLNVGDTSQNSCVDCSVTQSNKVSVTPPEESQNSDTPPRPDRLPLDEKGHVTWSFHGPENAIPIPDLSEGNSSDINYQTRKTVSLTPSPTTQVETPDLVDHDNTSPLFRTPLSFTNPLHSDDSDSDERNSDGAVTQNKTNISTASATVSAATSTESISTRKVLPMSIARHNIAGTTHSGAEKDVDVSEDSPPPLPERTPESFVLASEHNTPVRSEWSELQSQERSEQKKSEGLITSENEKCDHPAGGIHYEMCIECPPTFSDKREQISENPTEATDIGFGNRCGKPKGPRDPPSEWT
Sequence of UniProt P28072 (P28072 whole entry, looked up): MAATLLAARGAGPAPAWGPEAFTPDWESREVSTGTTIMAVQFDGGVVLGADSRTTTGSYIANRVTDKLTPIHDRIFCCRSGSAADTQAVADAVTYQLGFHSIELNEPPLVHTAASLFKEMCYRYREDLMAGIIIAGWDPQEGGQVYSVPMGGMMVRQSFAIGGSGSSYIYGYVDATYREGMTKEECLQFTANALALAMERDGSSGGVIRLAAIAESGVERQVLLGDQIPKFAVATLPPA
Sequence of UniProt P62191 (P62191 whole entry, looked up): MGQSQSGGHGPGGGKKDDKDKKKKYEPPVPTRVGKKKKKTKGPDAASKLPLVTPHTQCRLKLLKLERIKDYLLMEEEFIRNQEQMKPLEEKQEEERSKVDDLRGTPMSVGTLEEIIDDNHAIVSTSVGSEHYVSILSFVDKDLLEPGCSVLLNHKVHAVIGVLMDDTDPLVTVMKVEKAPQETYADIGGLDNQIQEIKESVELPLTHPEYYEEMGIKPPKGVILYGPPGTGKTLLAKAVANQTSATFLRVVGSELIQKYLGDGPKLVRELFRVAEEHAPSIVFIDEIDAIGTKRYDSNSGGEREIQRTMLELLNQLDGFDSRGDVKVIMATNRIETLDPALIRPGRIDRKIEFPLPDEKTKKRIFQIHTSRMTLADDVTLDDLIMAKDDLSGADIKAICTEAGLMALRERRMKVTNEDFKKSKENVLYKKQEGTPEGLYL
Sequence of UniProt Q99575 (Q99575 whole entry, looked up): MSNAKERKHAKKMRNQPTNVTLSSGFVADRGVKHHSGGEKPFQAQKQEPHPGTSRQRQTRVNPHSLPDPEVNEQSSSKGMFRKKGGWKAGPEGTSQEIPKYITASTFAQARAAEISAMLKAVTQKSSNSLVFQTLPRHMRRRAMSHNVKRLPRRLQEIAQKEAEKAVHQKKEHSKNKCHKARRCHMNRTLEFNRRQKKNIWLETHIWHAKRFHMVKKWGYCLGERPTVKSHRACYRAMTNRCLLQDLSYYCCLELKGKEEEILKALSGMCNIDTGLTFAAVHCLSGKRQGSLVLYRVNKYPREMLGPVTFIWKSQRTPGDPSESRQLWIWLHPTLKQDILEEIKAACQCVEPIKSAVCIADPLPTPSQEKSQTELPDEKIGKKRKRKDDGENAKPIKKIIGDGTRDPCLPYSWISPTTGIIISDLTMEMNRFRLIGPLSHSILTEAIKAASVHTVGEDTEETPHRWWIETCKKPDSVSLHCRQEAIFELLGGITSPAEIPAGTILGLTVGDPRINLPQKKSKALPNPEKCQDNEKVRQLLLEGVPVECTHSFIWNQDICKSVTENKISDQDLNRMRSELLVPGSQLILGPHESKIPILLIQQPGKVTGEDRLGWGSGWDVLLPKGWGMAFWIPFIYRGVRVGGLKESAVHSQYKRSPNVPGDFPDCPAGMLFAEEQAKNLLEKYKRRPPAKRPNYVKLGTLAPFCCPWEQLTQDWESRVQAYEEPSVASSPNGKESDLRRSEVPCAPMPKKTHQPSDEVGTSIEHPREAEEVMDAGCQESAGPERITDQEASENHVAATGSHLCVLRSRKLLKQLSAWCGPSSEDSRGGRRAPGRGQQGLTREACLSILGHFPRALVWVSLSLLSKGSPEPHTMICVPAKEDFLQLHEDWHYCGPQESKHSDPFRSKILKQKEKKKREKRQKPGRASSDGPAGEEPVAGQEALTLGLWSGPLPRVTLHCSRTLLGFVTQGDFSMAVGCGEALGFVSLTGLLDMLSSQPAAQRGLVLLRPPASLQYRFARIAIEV
Sequence of UniProt Q9Y478 (Q9Y478 whole entry, looked up): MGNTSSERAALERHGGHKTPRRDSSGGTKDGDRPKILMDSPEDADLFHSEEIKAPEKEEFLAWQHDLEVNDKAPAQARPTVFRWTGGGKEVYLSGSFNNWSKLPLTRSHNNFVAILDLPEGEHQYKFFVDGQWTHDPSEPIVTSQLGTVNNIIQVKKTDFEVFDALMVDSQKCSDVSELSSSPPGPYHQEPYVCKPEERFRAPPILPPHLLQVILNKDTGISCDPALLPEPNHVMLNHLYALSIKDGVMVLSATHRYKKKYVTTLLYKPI
Sequence of UniProt Q15121 (Q15121 whole entry, looked up): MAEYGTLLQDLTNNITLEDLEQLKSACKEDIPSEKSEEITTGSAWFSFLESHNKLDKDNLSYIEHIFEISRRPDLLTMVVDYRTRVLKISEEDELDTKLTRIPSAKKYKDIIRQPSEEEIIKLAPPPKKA

Compound in the first assay: C=CC(=O)N1CCC[C@@H](n2nc(-c3ccc(Oc4ccccc4)cc3)c3c(N)ncnc32)C1 [ibrutinib]
Put plainly: log2 fold change, soluble protein after heating vs DMSO (PISA); higher = thermal stabilisation; K562 cells, 10 uM, 30 min; active = over 0.2 and 3.5 SD of the protein, either way, in both replicates (recomputed). A digest of the protocol:
(§1)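 K562 cells (2×10^6 cells/mL) were treated with 10 μM compound for 30 min, and aliquots were heated for 3 min over 48°C-58°C. Pooled aliquots were extracted in PBS with 0.5% NP-40 at 4°C, and the supernatant after 21,000xg for 90 min was measured by TMTpro 16plex LC-MS/MS with channel sums equalised. Reported thermal stability, relative to control samples and from duplicates, is a log2 fold change.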
As to PSMC2 (UniProt P35998), the log2 fold change is -0.009 (inactive).
In the case of PSMB6 (UniProt P28072), the log2 fold change was -0.025 (inactive).
Same read-out and setting: then PRKD2 isoform 3 (UniProt Q9BZL6), with -0.057 (inactive).
Still for that read-out and setting: then QKI (UniProt Q96PU8), with -0.004 (inactive); and PKN1 isoform 2 (UniProt Q16512), with -0.018 (inactive); and PRPF38B (UniProt Q5VTL8), with -0.005 (inactive).
As to PTPN12 (UniProt Q05209), the log2 fold change was -0.008 (inactive).
In the case of PDCD6 (UniProt O75340), the log2 fold change was -0.05 (inactive).
Still for that read-out and setting: the same measure for PPOX (UniProt P50336): 0.136 (inactive); for POP1 (UniProt Q99575): 0 (inactive).
Still for that read-out and setting: then PIKFYVE (UniProt Q9Y2I7), with -0.097 (inactive); and PPP1R35 (UniProt Q8TAP8), with -0.057 (inactive).
On the same count and under the same terms, then PSMB4 (UniProt P28070), with 0.006 (inactive); and PLIN2 (UniProt Q99541), with 0.055 (inactive); and PCNT (UniProt O95613), with -0.078 (inactive).
As to PSMD13 (UniProt Q9UNM6), the log2 fold change is -0.039 (inactive).
The same measure, in the same setting: then PEA15 isoform 2 (UniProt Q15121), with -0.024 (inactive); and PARG (UniProt Q86W56), with -0.022 (inactive); and PDLIM7 (UniProt Q9NR12), with 0.005 (inactive).
Same read-out and setting: the same measure for PEX13 (UniProt Q92968): -0.067 (inactive).
Still for that read-out and setting: then PRKCD (UniProt Q05655), with -0.027 (inactive); and PSMC5 (UniProt P62195), with -0.031 (inactive); and PCBP1 (UniProt Q15365), with -0.017 (inactive).
Regarding POLR3B (UniProt Q9NW08), the log2 fold change was -0.048 (inactive).
With PHKG2 (UniProt P15735), the log2 fold change was -0.008 (inactive).
The same measure, in the same setting: then POLR2D (UniProt O15514), with 0.082 (inactive); and PRKAB1 (UniProt Q9Y478), with -0.02 (inactive); and PRKAA1 isoform 2 (UniProt Q13131), with -0.006 (inactive).
Turning to PSMC4 (UniProt P43686), the log2 fold change was -0.012 (inactive).
Still for that read-out and setting: then PRKAR1A (UniProt P10644), with 0.035 (inactive); and PIK3R1 (UniProt P27986), with -0.004 (inactive); and PHAX (UniProt Q9H814), with 0.027 (inactive).
On the same count and under the same terms, the same measure for PIP4P2 (UniProt Q8N4L2): 0 (inactive); for PLBD1 (UniProt Q6P4A8): -0.002 (inactive); for PSMC1 (UniProt P62191): -0.024 (inactive).
Take PDE12 (UniProt Q6L8Q7): the log2 fold change was 0.015 (inactive).
On the same count and under the same terms, the same measure for PARN (UniProt O95453): -0.047 (inactive).

Compound in a further assay: CC(=O)c1cnc2ccc(-c3cc(Cl)c(O)c(Cl)c3)nc2c1N[C@H]1CC[C@H](CN(C)C)CC1
The description is as above. The method, boiled down:
as §1
As to PSMC2 (UniProt P35998), the log2 fold change was 0.079 (inactive).
Same read-out and setting: the same measure for PSMB6 (UniProt P28072): 0.049 (inactive); for PRKD2 isoform 3 (UniProt Q9BZL6): -1.03 (active).
As to QKI (UniProt Q96PU8), the log2 fold change is -0.113 (inactive).
The same measure, in the same setting: the same measure for PKN1 isoform 2 (UniProt Q16512): -1.2 (active); for PRPF38B (UniProt Q5VTL8): -0.646 (active); for PTPN12 (UniProt Q05209): 0.264 (active).
On the same count and under the same terms, the same measure for PDCD6 (UniProt O75340): -0.029 (inactive); for PPOX (UniProt P50336): -0.151 (inactive); for POP1 (UniProt Q99575): 0.001 (inactive).
The same measure, in the same setting: then PIKFYVE (UniProt Q9Y2I7), with -0.07 (inactive); and PPP1R35 (UniProt Q8TAP8), with -0.069 (inactive).
With PSMB4 (UniProt P28070), the log2 fold change was 0.044 (inactive).
On the same count and under the same terms, then PLIN2 (UniProt Q99541), with 0.005 (inactive); and PCNT (UniProt O95613), with -0.079 (inactive); and PSMD13 (UniProt Q9UNM6), with 0.048 (inactive).
The same measure, in the same setting: the same measure for PEA15 isoform 2 (UniProt Q15121): 0.054 (inactive); for PARG (UniProt Q86W56): -0.124 (inactive); for PDLIM7 (UniProt Q9NR12): -0.054 (inactive).
As for PEX13 (UniProt Q92968), the log2 fold change is -0.011 (inactive).
Still for that read-out and setting: the same measure for PRKCD (UniProt Q05655): -0.685 (active); for PSMC5 (UniProt P62195): 0.008 (inactive); for PCBP1 (UniProt Q15365): -0.005 (inactive).
Same read-out and setting: then POLR3B (UniProt Q9NW08), with 0.044 (inactive); and PHKG2 (UniProt P15735), with 0.39 (active).
In the case of POLR2D (UniProt O15514), the log2 fold change was 0.346 (active).
For PRKAB1 (UniProt Q9Y478), the log2 fold change is -0.184 (inactive).
As to PRKAA1 isoform 2 (UniProt Q13131), the log2 fold change is -0.343 (active).
On the same count and under the same terms, the same measure for PSMC4 (UniProt P43686): 0.022 (inactive); for PRKAR1A (UniProt P10644): -0.049 (inactive).
Still for that read-out and setting: then PIK3R1 (UniProt P27986), with 0.077 (inactive); and PHAX (UniProt Q9H814), with -0.041 (inactive).
Still for that read-out and setting: the same measure for PIP4P2 (UniProt Q8N4L2): -0.028 (inactive).
PLBD1 (UniProt Q6P4A8): the log2 fold change is 0.025 (inactive).
On the same count and under the same terms, then PSMC1 (UniProt P62191), with 0.056 (inactive); and PDE12 (UniProt Q6L8Q7), with 0.085 (inactive); and PARN (UniProt O95453), with -0.092 (inactive).
